In the library only some 6.8% were active in any assay of this set; here they are far more common.
Pf Dd2 growth: blocks growth of Plasmodium falciparum Dd2 parasites | AID 1159554 | activity change, % at 10 µM | 2.3% of 94,000 active | P. falciparum Dd2 growth, SYBR Green, 72 h; hits give low values; in the data active = activity change below about -80%; inconclusive = no clear call, values can overlap the other calls
C diff growth: blocks growth of Clostridium difficile; growth activity, negative = inhibition, % at 16 µg/mL (by protocol); AID 1259249; Clostridium difficile clinical isolate growth, OD600, 24 h; hits give low values; 0.25% of 86,000 active;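 active = mean growth activity at or below -80% and every replicate also at or below -80%; inconclusive = mean at or below -80% but some replicate above -80%; inactive = mean growth activity above -80%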
T cruzi growth-1: T. cruzi proliferation inhibition; T. cruzi beta-gal in NIH3T3, GalScreen luminescence, 90 h; inhibition, % at 8.34 µM; 5.9% of 77,000 active;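 active = mean inhibition above about 93%, with at least 55% of replicates each passing it, limit read from the data, passing the limit was not always enough; inconclusive = only one of those two conditions holds; inactive = neither condition holds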
T cruzi growth-2: inhibitors of T. cruzi proliferation. inhibition, % at 8.35 µM. shares compounds with T cruzi growth-1. 72% of 5,600 active. T. cruzi beta-gal in NIH3T3, GalScreen luminescence, 90 h;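 active = mean replicate inhibition above about 95% and at least 55% of replicates individually reaching it, limit read from the data; inconclusive = only one of the two criteria is met; inactive = neither criterion is met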
T cruzi growth-3: Trypanosoma cruzi proliferation inhibition; shares compounds with T cruzi growth-1; T. cruzi beta-gal in NIH3T3, GalScreen luminescence, 90 h; inhibition, % at 2.09 µM; 21% of 5,600 active;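 active = mean inhibition above about 95%, with at least 55% of replicates also reaching it, limit read from the data; inconclusive = meets just one of the two conditions; inactive = meets neither condition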
3T3 cytotox: cytotoxicity in mouse NIH/3T3 fibroblasts. AID 651742. cytotoxicity (signal decrease), % at 8.35 µM. 14% of 5,600 active. NIH/3T3 viability, CellTiter-Glo ATP luminescence, 90 h. shares compounds with T cruzi growth-1;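 active = mean signal decrease across replicates above about 35% based on untreated-well scatter, with enough replicates individually passing, limit read from the data; inconclusive = no rule stated though some were filed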
3T3 cytotox 2: NIH/3T3 (mouse) viability loss; 56% of 5,600 active; inhibition, % at 24.9 µM; shares compounds with T cruzi growth-1; NIH/3T3 viability, CellTiter-Glo ATP luminescence, 90 h; AID 651744;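 active = mean loss of cell viability signal at or above a set limit, and enough replicates individually reaching it; inconclusive = meets only the mean limit or only the replicate share; inactive = meets neither condition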
Large screens that a line does not name were inactive (follow-up assays come after a bar, where shown).

Cc1ccc(S(=O)(=O)Nc2ccc3c(c2)C(=O)N([C@H](C)CO)C[C@@H](C)[C@H](CN(C)Cc2ccc(C(=O)O)cc2)OCCCC[C@@H](C)O3)cc1	none (no result: C diff growth, T cruzi growth-1)
COc1cccc(C#Cc2ccc3c(c2)O[C@H](CN(C)S(=O)(=O)c2ccccc2F)[C@H](C)CN([C@@H](C)CO)S3(=O)=O)c1	T cruzi growth-1 125 | T cruzi growth-2 109 | T cruzi growth-3 104 | 3T3 cytotox inactive | 3T3 cytotox 2 inactive
C[C@@H]1CN([C@H](C)CO)C(=O)Cc2cc(NC(=O)C3CC3)ccc2O[C@@H]1CN(C)C(=O)Nc1ccc(C(F)(F)F)cc1	none
CC(C)CC#Cc1ccc2c(c1)O[C@H](CN(C)C(=O)C1CCCCC1)[C@@H](C)CN([C@@H](C)CO)S2(=O)=O	T cruzi growth-1 112 | T cruzi growth-2 100 | T cruzi growth-3 116 | 3T3 cytotox inactive | 3T3 cytotox 2 104
CO[C@H]1CN(C)C(=O)c2cc(NC(=O)C3CC3)ccc2OC[C@@H](C)N(C(=O)c2cnccn2)C[C@H]1C	none (no result: C diff growth)
CCC(=O)N(C)C[C@@H]1Oc2ncc(C#Cc3ccccc3OC)cc2C(=O)N([C@H](C)CO)C[C@H]1C	none
CCCC#Cc1ccc2c(c1)O[C@H](CN(C)C(=O)c1ccccc1)[C@@H](C)CN([C@@H](C)CO)S2(=O)=O	T cruzi growth-1 112 | T cruzi growth-2 104 | T cruzi growth-3 inactive | 3T3 cytotox inactive | 3T3 cytotox 2 35
C[C@@H]1CCCCO[C@@H](CN(C)C(=O)c2ccccc2)[C@H](C)CN([C@H](C)CO)C(=O)c2cc(N(C)C)ccc2O1	none
C[C@@H]1CCCCO[C@@H](CN(C)C(=O)CCCN(C)C)[C@H](C)CN([C@@H](C)CO)C(=O)c2cc(NC(=O)CCCN(C)C)ccc2O1	none
Cc1cccc(-c2ccc([C@@H]3[C@H](CO)N4CCCCN(S(=O)(=O)c5ccccc5C)C[C@@H]34)cc2)c1	none
COc1ccc(CN(C)C[C@H]2OCCCC[C@@H](C)Oc3ccc(NC(=O)Nc4ccc5c(c4)OCO5)cc3C(=O)N([C@@H](C)CO)C[C@H]2C)cc1	none (no result: C diff growth)
O=C(NCC[C@H]1CC[C@@H](NS(=O)(=O)c2cccc(F)c2)[C@@H](CO)O1)Nc1cc(F)ccc1F	none
C[C@@H]1CCCCO[C@H](CN(C)Cc2ccc3c(c2)OCO3)[C@H](C)CN([C@@H](C)CO)C(=O)c2cc(NC(=O)Nc3ccc(C(F)(F)F)cc3)ccc2O1	Pf Dd2 growth -86, T cruzi growth-1 122 | T cruzi growth-2 96 | T cruzi growth-3 116 | 3T3 cytotox 122 | 3T3 cytotox 2 104
CCCNC(=O)N(C)C[C@@H]1Oc2cc(C#Cc3cccc(F)c3)ccc2S(=O)(=O)N([C@H](C)CO)C[C@H]1C	T cruzi growth-1 inconclusive | T cruzi growth-2 106 | T cruzi growth-3 inactive | 3T3 cytotox 47 | 3T3 cytotox 2 94
Cc1ccccc1-c1cnc2c(c1)C(=O)N([C@@H](C)CO)C[C@H](C)[C@@H](CN(C)C(=O)c1ccccc1)O2	none
Cc1ccc(S(=O)(=O)Nc2ccc3c(c2)C(=O)N([C@@H](C)CO)C[C@@H](C)[C@@H](CN(C)Cc2ccc4c(c2)OCO4)OCCCC[C@@H](C)O3)cc1	none
Cc1cc(C(=O)Nc2cccc3c2O[C@H](CN(C)Cc2ccc(C(F)(F)F)cc2)[C@H](C)CN([C@H](C)CO)C3=O)n(C)n1	none
CCc1nc(N2[C@H](C#N)[C@@H](c3ccccc3-c3ccccc3C)[C@H]2CO)sc1C	none (no result: T cruzi growth-1)
COc1ccc(CN(C)C[C@@H]2OCCCC[C@H](C)Oc3ccc(NS(=O)(=O)c4ccc(Cl)cc4)cc3C(=O)N([C@@H](C)CO)C[C@H]2C)cc1	T cruzi growth-1 inconclusive | T cruzi growth-2 100 | T cruzi growth-3 inactive | 3T3 cytotox inactive | 3T3 cytotox 2 104
C[C@@H]1CN([C@@H](C)CO)C(=O)Cc2cc(NC(=O)CCCCCC(=O)Nc3ccccc3N)ccc2O[C@@H]1CN(C)C(=O)Nc1ccc(F)cc1	none
O=S(=O)(c1ccccc1)N1CCCCN2[C@H](CO)[C@H](c3ccc(C#Cc4cccnc4)cc3)[C@@H]2C1	T cruzi growth-1 102 | T cruzi growth-2 107 | T cruzi growth-3 inactive | 3T3 cytotox inactive | 3T3 cytotox 2 35
CN(C)c1ccc2c(c1)[C@H]1C[C@H](CC(=O)NCCN3CCCCC3)O[C@H](CO)[C@H]1O2	none
C[C@@H]1CN([C@H](C)CO)C(=O)c2cc(C#C[C@@H](C)O)cnc2O[C@@H]1CN(C)C(=O)CC1CC1	none (no result: Pf Dd2 growth)
CNC(=O)C[C@@H]1CC[C@H]2[C@@H](COC[C@H](O)CN2S(=O)(=O)c2ccccc2Cl)O1	none (no result: T cruzi growth-1)
COCC(=O)Nc1ccc2c(c1)OC[C@@H](C)N(Cc1cc(F)ccc1F)C[C@H](C)[C@@H](OC)CN(C)C2=O	T cruzi growth-1 107 (no result: C diff growth) | T cruzi growth-2 inactive | T cruzi growth-3 inactive | 3T3 cytotox inactive | 3T3 cytotox 2 inactive
C[C@H](CO)N1C[C@H](C)[C@H](CN(C)CC2CCCCC2)Oc2ccc(NC(=O)CCC(F)(F)F)cc2C1=O	none
Cc1ccccc1-c1ccc([C@@H]2[C@H](CO)N3CCCCN(C(=O)Nc4ccccc4)C[C@@H]23)cc1	none
O=C(c1cccc(F)c1)N1CCCCN2[C@H](CO)[C@@H](c3ccc(-c4ccc(F)cc4)cc3)[C@@H]2C1	T cruzi growth-1 104 | T cruzi growth-2 105 | T cruzi growth-3 inconclusive | 3T3 cytotox inactive | 3T3 cytotox 2 106
COc1ccc(S(=O)(=O)N2CCCCN3[C@H](CO)[C@H](c4ccc(-c5cccnc5)cc4)[C@@H]3C2)cc1	T cruzi growth-1 104 | T cruzi growth-2 104 | T cruzi growth-3 inactive | 3T3 cytotox inactive | 3T3 cytotox 2 42
Cc1noc(C)c1S(=O)(=O)N(C)C[C@@H]1OCCCC[C@@H](C)Oc2ccc(NS(=O)(=O)c3ccc(F)cc3)cc2C(=O)N([C@H](C)CO)C[C@H]1C	T cruzi growth-1 inconclusive | T cruzi growth-2 inactive | T cruzi growth-3 inactive | 3T3 cytotox inactive | 3T3 cytotox 2 inactive
CCCN(C)C[C@@H]1Oc2cc(C3=CCCCC3)ccc2S(=O)(=O)N([C@H](C)CO)C[C@@H]1C	none (no result: T cruzi growth-1)
O=C1CN(S(=O)(=O)Cc2ccccc2)C[C@H]2[C@H](c3ccc(C#Cc4cccnc4)cc3)[C@H](CO)N12	none (no result: T cruzi growth-1)
COc1cccc(C(=O)Nc2ccc3c(c2)C(=O)N(C)[C@H]2CC[C@@H](CC(=O)NCc4ccc(F)cc4)O[C@H]2CO3)c1	T cruzi growth-1 97 | T cruzi growth-2 105 | T cruzi growth-3 inactive | 3T3 cytotox 51 | 3T3 cytotox 2 50
C[C@H](CO)N1C[C@H](C)[C@@H](CN(C)C(=O)Nc2cc(F)ccc2F)Oc2cc(-c3cccc(F)c3)ccc2S1(=O)=O	T cruzi growth-1 107.1 | T cruzi growth-2 111.4 | T cruzi growth-3 inactive | 3T3 cytotox inactive | 3T3 cytotox 2 32.1
CCNC(=O)[C@@H]1[C@@H](CO)[C@@H]2Cn3c(ccc(-c4cncnc4)c3=O)[C@@H]2N1C(=O)NC1CCCC1	none

Compound activity from PubChem.
